Source: PubChem BioAssay (several laboratories)
Bcl-xL primary – inhibitors of human Bcl-xL, primary screen, biochemical, fluorescence polarization, HTS | Bcl-2-like protein 1 (Homo sapiens), Q07817 | GST-Bcl-xL / FITC-Bim BH3 peptide fluorescence polarization | inhibition, % at 10.9 µM | 320,000 compounds, 0.7% hits | AID 2129, 2009;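 active = inhibition above the mean of all tested compounds plus 3 SD, cutoff set per campaign, cut at about 30% in these data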;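 note: 0% = DMSO wells and 100% = unlabeled Bim-BH3 peptide competitor; inhibitors lower millipolarization by displacing the labeled peptide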
MCL1 BIM primary – inhibitors of MCL1 binding to BIM-BH3, primary screen, biochemical, fluorescence polarization; Induced myeloid leukemia cell differentiation protein Mcl-1 (Homo sapiens), Q07820; GST-MCL1 / FITC-Bim-BH3 fluorescence polarization; inhibition, % at 10.9 µM; 320,000 compounds, 0.68% hits; AID 2057, 2009;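 active = inhibition above the mean inhibition of all tested compounds plus 3 SD, set per campaign, cut at about 40% in these data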;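 note: 0% = DMSO wells and 100% = unlabeled Bim-BH3 peptide control; higher means more loss of mP so more displacement of Bim peptide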
Mcl-1 Bim block – inhibitors of Bim peptide binding to Mcl-1, primary screen, biochemical, bead-based flow cytometry, multiplex | Induced myeloid leukemia cell differentiation protein Mcl-1 (Homo sapiens), Q07820 | Bim peptide-Mcl-1 binding | inhibition, % at 10 µM | 190,000 compounds, 0.1% hits | AID 1009, 2008; in the data active = inhibition above about 40%;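 note: 0% = no compound tracer wells and 100% = peptide blocker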
Mcl1 Noxa PPI – Mcl-1/Noxa binding inhibitors, primary screen, biochemical, TR-FRET, 1536-well; inhibition, % at 21.7 µM; 220,000 compounds, 1.5% hits; AID 1022, 2008; TR-FRET Mcl-1/Noxa peptide binding, 2 h;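 active = compounds that cut the protein-peptide binding signal by more than 50% relative to plate controls in a single-dose test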;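 note: His-tagged Mcl-1 with rhodamine Noxa BH3 peptide and terbium anti-His antibody; 0% = Mcl-1 plus Noxa peptide wells and 100% = peptide-only wells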
Mcl1-Bid inh – Mcl-1/Bid binding inhibitors, primary screen, biochemical, TR-FRET, 1536-well; Induced myeloid leukemia cell differentiation protein Mcl-1 (Homo sapiens), Q07820; TR-FRET Mcl-1/Bid-Dy647 peptide binding; inhibition, % at 21.7 µM; 220,000 compounds, 0.97% hits; AID 1021, 2008;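 active = compounds that cut the binding signal by more than half at the single screening dose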;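 note: His-tagged Mcl-1 with europium anti-His antibody binding Bid BH3 peptide; 0% = Mcl-1 plus peptide wells and 100% = peptide-only wells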
GLD-1 TGE inh – GLD-1/TGE RNA complex disruptors, primary screen, biochemical, fluorescence polarization. purified GLD-1 + fluorescein TGE RNA. inhibition, % at 5.96 µM. 320,000 compounds, 0.44% hits. AID 2280, 2010;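 active = percent inhibition above a per-plate cutoff, the plate mean of test compounds plus 3 SD, cut at about 30% in these data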;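 note: 0% = DMSO wells with GLD-1 and probe and 100% = wells lacking GLD-1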
Target sequence (Q17339 whole entry, looked up): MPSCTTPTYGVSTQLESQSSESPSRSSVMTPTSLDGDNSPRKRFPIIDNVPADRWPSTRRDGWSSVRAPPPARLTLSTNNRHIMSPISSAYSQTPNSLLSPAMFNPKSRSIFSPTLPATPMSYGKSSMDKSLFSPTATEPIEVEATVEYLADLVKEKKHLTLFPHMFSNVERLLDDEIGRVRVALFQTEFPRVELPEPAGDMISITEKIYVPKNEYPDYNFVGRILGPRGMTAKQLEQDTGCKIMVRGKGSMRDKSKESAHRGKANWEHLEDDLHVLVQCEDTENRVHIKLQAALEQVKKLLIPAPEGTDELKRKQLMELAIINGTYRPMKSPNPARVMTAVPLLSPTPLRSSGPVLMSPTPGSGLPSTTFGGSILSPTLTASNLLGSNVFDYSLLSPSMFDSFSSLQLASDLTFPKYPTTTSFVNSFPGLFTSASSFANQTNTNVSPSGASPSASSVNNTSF
Numbers without * were called inactive. A selection: hits, their analogues and other compounds. The true share with any hit is near 2.3%.

Screening O=C(N=Nc1c(O)n(Cc2ccccc2)c2ccccc12)c1ccc(O)cc1 returned Bcl-xL primary 5.8, MCL1 BIM primary 10.3, Mcl-1 Bim block -5.0, Mcl1 Noxa PPI -6.2, Mcl1-Bid inh 4.1 and GLD-1 TGE inh -1.6.
O=[N+]([O-])c1ccc2nc(SCc3cn4ccccc4n3)[nH]c2c1 was read as Bcl-xL primary 0.5, MCL1 BIM primary -6.0, Mcl-1 Bim block -5.0, Mcl1 Noxa PPI -4.5, Mcl1-Bid inh -55.4 and GLD-1 TGE inh -3.1.
Screening C/C(=N\O)c1ccc2c(c1)OCCO2 returned Bcl-xL primary 5.6, MCL1 BIM primary 1.0, Mcl-1 Bim block 0.0, Mcl1 Noxa PPI 0.1, Mcl1-Bid inh -23.3 and GLD-1 TGE inh -0.6.
For CSCC[C@H](NC(=O)[C@H](Cc1ccccc1)n1c(=O)[nH]c2ccccc2c1=O)C(=O)N1CCC[C@H]1C(=O)O the results were Bcl-xL primary 0.3, MCL1 BIM primary 3.5 and GLD-1 TGE inh 8.3.
Screening CCOc1cc(/C=C(/C#N)c2nc3ccccc3[nH]2)ccc1OCc1ccc(C(=O)O)o1 returned Bcl-xL primary 2.2, MCL1 BIM primary -7.4, Mcl-1 Bim block 7.0, Mcl1 Noxa PPI 51.5*, Mcl1-Bid inh -17.6 and GLD-1 TGE inh -0.1.
For CC1(C)Cc2c(sc(N)c2C#N)C(C)(C)N1 the results were Bcl-xL primary 6.1, MCL1 BIM primary -0.4, Mcl-1 Bim block -6.0, Mcl1 Noxa PPI 2.9, Mcl1-Bid inh -68.4 and GLD-1 TGE inh -11.1.
COc1ccc(CN(C)c2ncnc3sccc23)c(OC)c1OC was read as Bcl-xL primary 1.7, MCL1 BIM primary 2.1 and GLD-1 TGE inh -1.5.
`O=C(CSc1nnc2c(n1)[nH]c1ccccc12)Nc1cccc(S(=O)(=O)N2CCOCC2)c1` gave Bcl-xL primary -3.1, MCL1 BIM primary 0.5, Mcl1 Noxa PPI 46.8, Mcl1-Bid inh -103.8 and GLD-1 TGE inh -5.1.
`Cc1ccc2nc(-c3ccc(NC(=O)COC(=O)c4ccc(=O)[nH]c4)cc3)sc2c1` gave Bcl-xL primary -10.0, MCL1 BIM primary -35.3, Mcl-1 Bim block 0.0, Mcl1 Noxa PPI 63.4*, Mcl1-Bid inh 49.9 and GLD-1 TGE inh -3.1.
Screening Cc1nc(S(=O)(=O)N(C)c2ccccc2)c(C#N)c(C)c1Cl returned Bcl-xL primary 31.2*, MCL1 BIM primary -9.6, Mcl-1 Bim block -3.0, Mcl1 Noxa PPI 2.3, Mcl1-Bid inh 1.0 and GLD-1 TGE inh -0.3.
CCOc1ccc(CCNC(=O)CN2C(=O)NC3(CCCCC3)C2=O)cc1OCC was read as Bcl-xL primary -1.2, MCL1 BIM primary -2.7 and GLD-1 TGE inh -6.4.
Cc1ccc(NC(=O)CSc2nnc(C)n2-c2ccccc2)cc1 was read as Bcl-xL primary -4.0, MCL1 BIM primary 4.8, Mcl-1 Bim block -2.0, Mcl1 Noxa PPI 4.3, Mcl1-Bid inh -6.3 and GLD-1 TGE inh -1.4.
COc1ccc(/C=N/Nc2ccc([N+](=O)[O-])cc2)cc1Cn1cc([N+](=O)[O-])cn1 was read as Bcl-xL primary -33.8, MCL1 BIM primary -80.7, Mcl-1 Bim block -4.0, Mcl1 Noxa PPI 72.0*, Mcl1-Bid inh 58.3* and GLD-1 TGE inh -3.0.
Screening OCCNc1nc(Nc2ccccc2)nc(Nc2ccccc2)n1 returned Bcl-xL primary 1.7, MCL1 BIM primary -2.2, Mcl-1 Bim block -1.0, Mcl1 Noxa PPI 91.7*, Mcl1-Bid inh -1.4 and GLD-1 TGE inh 7.1.
`N#CCC(=O)N/N=C/c1cc([N+](=O)[O-])ccc1N1CCOCC1` gave Bcl-xL primary 6.0, MCL1 BIM primary 1.0, Mcl-1 Bim block -1.0, Mcl1 Noxa PPI 37.7, Mcl1-Bid inh -25.2 and GLD-1 TGE inh 10.2.
`Cc1ccc(C)c(S(=O)(=O)N2CCN(C(=O)c3ccc(OCc4c(C)noc4C)cc3)CC2)c1` gave Bcl-xL primary 1.3, MCL1 BIM primary -0.2 and GLD-1 TGE inh 0.8.
For Cc1cccc(NC(=O)c2cccc3c2-c2ccccc2C3=O)n1 the results were Bcl-xL primary 67.4*, MCL1 BIM primary -0.8, Mcl-1 Bim block 0.0, Mcl1 Noxa PPI -5.1, Mcl1-Bid inh 20.5 and GLD-1 TGE inh 3.7.
